Reference: PubChem BioAssay (Tox21)
Values joined by “and” are separate entries in the source; they are usually repeats but may differ in a detail not shown here. Equal entries are not always repeated. Records with an inconclusive call do not appear. Where a call stands in place of a potency, no number is given. Where a structure was tested more than once in an assay, its records may differ in their call. Active and inactive are the calls of the source. Unless noted, calls follow the shape of the dose curve; as a rule, active = well fitted curve in the direction sought with a large enough effect in the repeat runs; inconclusive = weak or mixed curves; inactive = no such curve, though single readings can be large; an effect the other way counts as inactive or inconclusive.

What was measured:
[1] = molecular target: Luciferin 4-monooxygenase (Photinus pyralis) (UniProt P08659); experiment: qHTS assay to identify small molecule inhibitors of firefly luciferase (AID 1224835); also: nearly all actives have a fitted effect of over 25% in size; also: potency is read from the fitted curve at half-maximal effect; details: purified P. pyralis luciferase, luminescence inhibition; series mostly up to 115 µM
Luciferin 4-monooxygenase (Photinus pyralis), sequence (P08659 whole entry, looked up): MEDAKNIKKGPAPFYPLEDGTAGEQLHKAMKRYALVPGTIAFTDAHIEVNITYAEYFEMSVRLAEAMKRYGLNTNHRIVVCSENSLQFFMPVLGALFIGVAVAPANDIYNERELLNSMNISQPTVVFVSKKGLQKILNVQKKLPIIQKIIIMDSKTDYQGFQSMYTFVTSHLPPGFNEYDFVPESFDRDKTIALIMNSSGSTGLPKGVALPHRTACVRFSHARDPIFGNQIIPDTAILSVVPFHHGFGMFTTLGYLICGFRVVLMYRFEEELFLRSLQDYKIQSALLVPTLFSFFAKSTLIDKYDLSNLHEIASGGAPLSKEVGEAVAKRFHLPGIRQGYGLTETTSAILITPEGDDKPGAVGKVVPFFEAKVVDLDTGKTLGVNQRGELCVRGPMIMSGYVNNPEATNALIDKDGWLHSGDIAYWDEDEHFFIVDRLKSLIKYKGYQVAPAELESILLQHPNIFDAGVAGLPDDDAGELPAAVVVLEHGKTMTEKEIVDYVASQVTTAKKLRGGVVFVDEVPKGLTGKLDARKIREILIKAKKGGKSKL
In short: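 Inhibition of purified Photinus luciferase is measured by luminescence. Substrate levels (D-luciferin, ATP) sit at their KM values. Each compound is tested in a concentration series.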

[2] = qHTS assay to identify small molecule agonists of the constitutive androstane receptor (CAR) signaling pathway - cell viability counter screen (AID 1224836); details: HepG2-CYP2B6-hCAR viability, CellTiter-Fluor, 23 h, PK11195 added to every well; series mostly up to 92.4 µM; also: nearly all actives have a fitted effect of over 45% in size
In short: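 Cell viability multiplexed with the CAR agonist screen: CellTiter-Fluor fluorescence after 23 hr at 37 C. HepG2-CYP2B6-hCAR cells got compounds at 15 concentrations with PK11195 at 0.75 uM final.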

[3] = qHTS assay to identify small molecule antagonists of the constitutive androstane receptor (CAR) signaling pathway - cell viability counter screen (AID 1224837); details: HepG2-CYP2B6-hCAR viability, CellTiter-Fluor, 23 h, co-treated with 50 nM CITCO; series mostly up to 92.4 µM; also: nearly all actives have a fitted effect of over 45% in size
In short: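 Counter screen run in HepG2-CYP2B6-hCAR cells: 4 hr settle, compound titration (15 concentrations) with 50 nM CITCO, 23 hr at 37 C/5% CO2, CellTiter-Fluor fluorescence.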

[4] = molecular target: Nuclear receptor subfamily 1 group I member 3 (Homo sapiens) (UniProt Q14994); experiment: qHTS assay to identify small molecule antagonists of the constitutive androstane receptor (CAR) signaling pathway (AID 1224838); details: HepG2-CYP2B6-hCAR luciferase, CITCO-stimulated, 24 h; series mostly up to 92.4 µM;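 also: HepG2 cells stably expressing hCAR with CYP2B6 luciferase reporter stimulated by CITCO; nearly all actives have a fitted effect of over 40% in size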
Nuclear receptor subfamily 1 group I member 3 (Homo sapiens), sequence (Q14994 whole entry, looked up): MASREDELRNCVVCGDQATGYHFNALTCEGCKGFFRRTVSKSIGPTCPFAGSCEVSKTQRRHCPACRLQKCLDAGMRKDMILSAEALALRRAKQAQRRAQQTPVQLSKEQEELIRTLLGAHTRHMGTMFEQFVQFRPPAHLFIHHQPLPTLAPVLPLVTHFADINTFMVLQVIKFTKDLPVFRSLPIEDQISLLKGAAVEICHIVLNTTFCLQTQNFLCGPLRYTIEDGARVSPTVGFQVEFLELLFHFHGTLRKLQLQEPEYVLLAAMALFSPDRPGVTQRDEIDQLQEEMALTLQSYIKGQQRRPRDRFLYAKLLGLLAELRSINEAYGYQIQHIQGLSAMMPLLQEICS
In short: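 Cell line: HepG2 double-stable for hCAR and CYP2B6-2.2kb reporter. Agonist: CITCO, 50 nM final. Compounds: 15 concentrations, 24 h, 37 C. Detection: ONE-Glo luminescence.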

[5] = molecular target: Nuclear receptor subfamily 1 group I member 3 (Homo sapiens) (UniProt Q14994); experiment: qHTS assay to identify small molecule agonists of the constitutive androstane receptor (CAR) signaling pathway (AID 1224839); details: HepG2 hCAR CYP2B6-luciferase, agonist mode, 24 h; series mostly up to 92.4 µM;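 also: HepG2 cells stably carrying human CAR and a CYP2B6 luciferase reporter; nearly all actives have a fitted effect of over 15% in size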
In short: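 Luminescent ONE-Glo read-out after 24 hr, 37 C exposure of double-stable HepG2-CYP2B6-hCAR reporter cells to a 15-point compound series, in the presence of 0.75 uM PK11195 (final).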

[6] = qHTS assay to identify small molecule antagonists of the estrogen related receptor signaling pathway with the pleiotropic PPARgamma coactivator (PGC) from Tox21 10K library - cell viability counter screen (AID 1224840; active = well fitted cell-killing curve with a large enough effect in the repeat runs, not every such curve was filed as active; also: nearly all actives have a fitted effect of over 40% in size); details: PGC/ERR reporter cells viability, CellTiter-Fluor, 17.5 h; series mostly up to 92.4 µM
In short: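 Following seeding of 2,000 PGC/ERR cells/well and 6 hours' incubation, test compounds were delivered in DMSO. The plates then sat 17.5 hours at 37 C before a fluorogenic live-cell protease reagent (CellTiter-Fluor) was read after 30 min.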

[7] = qHTS assay to identify small molecule agonists of the hypoxia (HIF-1) signaling pathway - cell viability counter screen (AID 1224844; calls by dose curve; also: nearly all actives have a fitted effect of over 50% in size; also: potency is read from the fitted curve at half-maximal effect); details: HRE-bla ME-180 viability, CellTiter-Glo luminescence, 17 h; series mostly up to 76.8 µM
In short: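 Cells (HRE-bla ME-180, 2,000 per well) sat 5 hrs at 37C, got compound for 17 hrs, were read for CCF4-AM FRET, and were finally lysed with CellTiter-Glo for a 30 min room-temperature luminescence read.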

[8] = qHTS assay to identify small molecule antagonists of the estrogen related receptor signaling pathway with the pleiotropic PPARgamma coactivator (PGC) from Tox21 10K library (AID 1224841; call rule not given here; also: actives are mostly falling curves and most rising ones were filed inactive; nearly all actives have a fitted effect of over 50% in size; also: potency is read from the fitted curve at half-maximal effect); details: PGC/ERR reporter cell line, ONE-Glo luciferase, 18 h; series mostly up to 92.4 µM
In short: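 qHTS antagonist format: PGC/ERR cells, 2k/well, compound in DMSO by pin transfer after 6 h attachment, 18 h treatment at 37 C, One-Glo luminescence read at 30 min.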

[9] = qHTS assay to identify small molecule agonists of the estrogen related receptor signaling pathway with the pleiotropic PPARgamma coactivator (PGC) from Tox21 10K library (AID 1224842); details: PGC/ERR reporter cell line, luciferase ONE-Glo, 18 h; series mostly up to 92.4 µM; also: nearly all actives have a fitted effect of over 15% in size
In short: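 Luminescence from One-Glo (30 min, room temperature) measured after PGC/ERR cells had 18 h at 37 C with pinned compound (23 nL in DMSO). Cells had been seeded at 2,000 per well and pre-incubated 6 h.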

[10] = molecular target: Thyrotropin receptor (Homo sapiens) (UniProt P16473); experiment: qHTS assay to identify small molecule agonists of the thyroid stimulating hormone receptor (TSHR) signaling pathway (AID 1224843; calls by dose curve; also: nearly all actives have a fitted effect of over 45% in size; also: potency is read from the fitted curve at half-maximal effect); details: TSHR-HEK293 cells, cAMP HTRF, agonist mode, 30 min; series mostly up to 92.4 µM
Thyrotropin receptor (Homo sapiens), sequence (P16473 whole entry, looked up): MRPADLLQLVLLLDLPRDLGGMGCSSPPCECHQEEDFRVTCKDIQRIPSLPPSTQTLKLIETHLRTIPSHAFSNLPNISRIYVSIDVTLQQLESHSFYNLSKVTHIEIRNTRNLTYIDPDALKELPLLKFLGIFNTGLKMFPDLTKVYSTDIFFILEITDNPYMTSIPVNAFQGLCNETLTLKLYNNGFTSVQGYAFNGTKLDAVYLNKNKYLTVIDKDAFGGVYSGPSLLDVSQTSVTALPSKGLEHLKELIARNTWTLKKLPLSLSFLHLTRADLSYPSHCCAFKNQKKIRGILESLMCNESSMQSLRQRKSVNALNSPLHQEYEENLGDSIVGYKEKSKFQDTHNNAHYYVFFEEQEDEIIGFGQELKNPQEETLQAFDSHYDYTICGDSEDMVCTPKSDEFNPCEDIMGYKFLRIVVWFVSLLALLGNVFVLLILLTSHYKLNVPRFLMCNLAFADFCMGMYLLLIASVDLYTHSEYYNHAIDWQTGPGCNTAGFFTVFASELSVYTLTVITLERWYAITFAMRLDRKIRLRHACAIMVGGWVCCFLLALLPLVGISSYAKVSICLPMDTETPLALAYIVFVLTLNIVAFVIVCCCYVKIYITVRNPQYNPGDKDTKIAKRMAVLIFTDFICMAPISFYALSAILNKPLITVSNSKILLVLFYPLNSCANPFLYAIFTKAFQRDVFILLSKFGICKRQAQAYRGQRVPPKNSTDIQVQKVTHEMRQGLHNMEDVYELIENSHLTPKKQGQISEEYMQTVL
In short: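 HEK293 cells stably bearing the thyrotropin receptor were plated at 800 cells/well and challenged with compound (30 min, RT). Accumulated cAMP was quantified via cAMP-d2 competing for cryptate-tagged antibody.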

Compound | Potency [1] | Potency [2] | Potency [3] | Potency [4] | Potency [5] | Potency [6] | Potency [7] | Potency [8] | Potency [9] | Potency [10]
CN1CC[C@]23c4c5ccc(O)c4O[C@H]2[C@@H](O)CC[C@H]3[C@H]1C5 | inactive | inactive | inactive | inactive | inactive | inactive | inactive | – | – | –
CCC1(CC)C(=O)NC(=O)NC1=O | inactive | inactive | inactive | inactive | inactive | inactive | inactive | – | – | –
C=CCc1ccc(OC(=O)Cc2ccccc2)c(OC)c1 | 25.2 µM (active) | inactive | inactive | inactive | inactive | inactive | inactive | – | – | –
C[C@]12C=CC3=C4CCC(=O)C=C4CC[C@H]3[C@@H]1CC[C@@H]2O | inactive | inactive | inactive | inactive | – | inactive | inactive | – | – | –
COc1cc(C[C@@H](C)N)c(OC)cc1Br | inactive | inactive | inactive | – | – | inactive | inactive | 31.5 µM (active) | inactive | –
CCOC(=O)NC(O)C(Cl)(Cl)Cl (stereo not drawn) | inactive | inactive | inactive | – | inactive | inactive | inactive | – | – | inactive
CCCC[N+]1(C)[C@@H]2CC(OC(=O)[C@H](CO)c3ccccc3)C[C@H]1[C@@H]1O[C@@H]12 (stereo partly drawn) | inactive | inactive | inactive | – | inactive | inactive | inactive | – | – | inactive
Cc1cnc(C2=NC(C)(C(C)C)C(=O)N2)c(C(=O)O)c1 (stereo not drawn) | inactive | inactive | inactive | – | – | inactive | inactive | – | – | inactive
Cc1nc(N(C)C)nc(OC(=O)N(C)C)c1C | inactive | inactive | inactive | – | – | inactive | inactive | – | – | inactive
CCC1(C2=NCCN2)Cc2ccccc2O1 (stereo not drawn) | inactive | inactive | inactive | – | – | inactive | inactive | inactive | inactive | inactive
NC(=S)c1c(Cl)cccc1Cl | inactive | inactive | inactive | – | – | inactive | inactive | – | – | inactive
CCOP(=S)(OCC)Oc1ccc(S(C)=O)cc1 (stereo not drawn) | inactive | – | inactive | inactive | inactive | inactive | inactive | inactive | inactive | inactive
CC(C)(C)CC(C)(C)c1ccc(O)cc1 | inactive | inactive | inactive | – | – | – | 38.9 µM (active) and inactive | – | – | 6.86 µM (active) and 13.3 µM (active)
